For 106 compounds, INHIBITION results are on record in ChEMBL document CHEMBL4513216, “Probing the Open Global Health Chemical Diversity Library for Multistage-Active Starting Points for Next-Generation Antimalarials” (ACS Infect Dis, 2020).

Each structure is given as a SMILES string. Out of some 69,000 compounds screened, about 8,600 (12%) showed an effect of 50% or more. Only a selection was taken, and strong results are over-represented in it overall.

The subject of this experiment is Plasmodium berghei. As to the kind of experiment: Screen against P. berghei liver stage (PbLuc), transformed with Luciferase, at 10uM. Particulars: tested at 10 uM. In kind it is functional, HepG2.
As to `O=C(C1CC=CC1)N1CC[C@@H]2O[C@H](COCC3CCOCC3)CC[C@@H]21`, the INHIBITION is reported as 21.6%.
The value for `c1cc(CN2CCC[C@@H](Cn3nnc(-c4cnccn4)n3)C2)ccn1` was 18.285%.
The value for `Cn1cc(N2CC3(COCCN(Cc4ccccn4)C3)OCC2=O)cn1` (stereo unspecified) was -8.54%.
The value for `CCC(NC(=O)NCC(=O)Nc1ccc(F)cc1)c1ccncc1` (stereo unspecified) was 58.3%; that for `CC(=O)N1CCc2nc(N(C)C)nc(NCCc3ccccc3)c2CC1` was 79.7%; that for `O=C(c1ccccn1)N1CC[C@H]2[C@H]1CCN2S(=O)(=O)C1CC1` was -60.2%.
Regarding `COc1ccc(CC2CN(Cc3cncn3C)CCO2)cc1` (stereo unspecified), the INHIBITION was 47.1%.
Turning to `Cn1cc(N2C(=O)CC[C@@H]3[C@H]2CCN3Cc2ccncc2)cn1`, the INHIBITION amounted to -10.4%.
As for `CN(CCn1cccn1)c1cc(C(F)(F)F)nc(-c2cccnc2)n1`, the INHIBITION is 3.67%.
Regarding `c1csc(CN2CCCC3(COCCN(c4cnccn4)C3)C2)c1` (stereo unspecified), the INHIBITION was found to be 18.3%.
As to `CCOc1cccc(C(=O)N2CCC3(CC2)[C@H](O)C[C@@H]3OC)c1`, the INHIBITION is recorded as -55.1%.
The value for `CCOc1ccc(C#N)cc1NCC(=O)OC` was -38.7%; that for `Cc1nc(C)n(CC2CN(CCCOc3ccccc3C)CCO2)n1` (stereo unspecified) was 24.4%.
Under `O=c1[nH]c2c(c(=O)n1C1CCCCC1)CCC2Nc1ccc(Cl)cc1` (stereo unspecified) stands 46.5%; under `Cc1nc[nH]c1CN1C[C@H]2CC[C@@H](C1)N(C(=O)CCc1cnn(C)c1)C2`, 40.1%.
Consider `CC1CN(C)CCN1Cc1cccc(C(=O)N(C)C)c1` (stereo unspecified), for which the INHIBITION is reported as -32%.
For the compound `c1ccc2c(c1)ccn2CCCNC1CCOC2(CCOCC2)C1` (stereo unspecified), the INHIBITION is on record as -27.5%.
For the compound `Cn1cc(CN2C[C@@H]3COC[C@@H](C(=O)N4CCCCO4)[C@@H]3C2)cn1`, the INHIBITION is reported as 39.8%.
As for `CC(=O)N(C)c1nc(CN2CCCC2Cn2nc(C)cc2C)cs1` (stereo unspecified), the INHIBITION is recorded as -14.7%.
`CC(=O)N[C@@H]1CN(C(=O)c2ccc[nH]2)C[C@H]1c1ccc(C)o1`: the INHIBITION is given as 45.1%.
The value for `COc1nccc(C(F)(F)F)c1C(=O)O` was 4.12%; that for `COC(=O)CCN1CCCC1c1cccc2c1OCCO2` (stereo unspecified) was 15.9%; that for `CN(C)S(=O)(=O)N1C[C@@H](OCc2ccccn2)[C@H]2OCCC[C@H]21` was 56.1%.
For the compound `CC(=O)c1ccc(N2CCC3(CCC(=O)N(C4CC4)C3)CC2)nc1`, the INHIBITION is listed as -25.7%.
Take `O=C(NCCc1ccccn1)[C@@H]1CC[C@@H]2[C@@H](CCN2Cc2ccoc2)O1`: the INHIBITION worked out at 59.9%.
Regarding `CS(=O)(=O)c1cn[nH]c1C1CCCN(C(=O)Cn2cccn2)C1` (stereo unspecified), the INHIBITION is reported as 2.71%.
Consider `Cc1nc(NCC2CC2)nc2c1COCC21CCN(S(=O)(=O)C2CC2)C1` (stereo unspecified), for which the INHIBITION was found to be 66%.
As to `OCc1cn(Cc2cccc(C(F)(F)F)c2)nn1`, the INHIBITION is reported as -5.1%.
`CCN(Cc1noc(CC(C)C)n1)Cc1ccccc1OCC(=O)O`: the INHIBITION stood at 11.8%.
`c1cnn(Cc2cnc3n2CCN(CC2CCCCC2)C3)c1`: the INHIBITION is reported as 59%.
Take `O=c1[nH]nc2c(N3CCCCCC3)nccn12`: the INHIBITION is 47.4%.
Take `Cc1nn(C(C)C)cc1S(=O)(=O)N(C)Cc1nonc1C`: the INHIBITION turned out to be 11.8%.
The value for `Cc1cccc(CN2CCC3(CC2)CN(c2cnn(C)c2)C(=O)CO3)n1` was 68.3%.
With `CC(=O)Nc1nc(C(=O)N2CCCC2Cn2cccn2)cs1` (stereo unspecified), the INHIBITION was 37.3%.
The value for `O=C1NCC[C@]12CN(Cc1cccnc1)C[C@H]2c1ccccc1` was -3.77%; that for `CC1(C)OC(=O)N(CCCC(=O)c2ccc(F)cc2)C1=O` was -4.12%; that for `Cc1nn(C)c(Cl)c1C1CCCN1Cc1ccc(C(N)=O)cc1` (stereo unspecified) was -1.14%.
Turning to `c1ccc2c(c1)CCN2c1nc(N2CCOCC2)c2nn[nH]c2n1`, the INHIBITION was 39.9%.
For the compound `COc1ccc(C)cc1NC(=O)Nc1cnc(N2CCN(C)CC2)nc1`, the INHIBITION stood at 38.7%.
On to `CCc1ccccc1OCCN(C)C(=O)CCN1CCCO1`, for which the INHIBITION worked out at 42.4%.
As for `CC1(c2ncc(CN3CCOCC3)cn2)CCCCO1` (stereo unspecified), the INHIBITION is reported as 18.04%.
Take `CC(C)CC(NC(=O)c1ccco1)c1nc2cccnc2n1C` (stereo unspecified): the INHIBITION is reported as 48%.
As to `Cc1nsc(NC(=O)N2CCCCC2CCCO)n1` (stereo unspecified), the INHIBITION came to 48%.
As for `Clc1ccc2cccnc2c1CN1CCCC1Cn1cncn1` (stereo unspecified), the INHIBITION is 66.2%.
In the case of `CC(C(=O)NCc1ccc(N2CCCC2)nc1)S(C)(=O)=O` (stereo unspecified), the INHIBITION was determined as 45.7%.
In the case of `Cc1c(C)n(Cc2ccccn2)c2nc3c(c(N)c12)CCCCC3`, the INHIBITION amounted to 55.3%.
For the compound `Cc1nn(C)c(C)c1C1CCCN1Cc1nc(C2CC2)no1` (stereo unspecified), the INHIBITION is recorded as 21.2%.
On to `CCc1nc(C2CCCN2Cc2nc3ccccc3o2)no1` (stereo unspecified), for which the INHIBITION came out at 20.2%.
Regarding `c1cc(-c2ccc3c(c2)C2(CC3)CCN(c3nncs3)CC2)ccn1`, the INHIBITION is given as 15.4%.
`Cn1cc(N2CCC3(CCN(C(=O)c4cccn4C)C3)C2=O)cn1` (stereo unspecified): the INHIBITION is recorded as 23.6%.
Under `c1cncc(CN2CCCC(Nc3ncnc4c3CCNCC4)C2)c1` (stereo unspecified) stands 20.9%; under `Cc1cccc(CN2CCc3nnc(CO)n3CC2)n1`, 27.4%; under `Cc1nccc([C@@H]2C[C@@H]3CCN(Cc4cccs4)C[C@H]3O2)n1`, -32.6%.
For `CC(C)NC(=O)CN(C)C(=O)c1c(Cl)c2ccccc2n1C`, the INHIBITION worked out at 15.8%.
With `CCS(=O)(=O)CCCN1CCSCC1c1ccc(Cl)cc1` (stereo unspecified), the INHIBITION amounted to 56.5%.
As to `COCCNC(=O)N1CCOCC1c1c(C)nn(C)c1C` (stereo unspecified), the INHIBITION is reported as 51%.
As to `Cc1c(F)cccc1S(=O)(=O)Nc1noc(C(C)C)n1`, the INHIBITION was determined as 10.2%.
`COCC(=O)NCc1cc(=O)n2c(n1)CN(Cc1nccs1)CCC2`: the INHIBITION is given as 44.8%.
The value for `COc1cccc(Nc2nc(N3CCCC3)nc3c2CNCC3)c1` was 42.5%.
For the compound `O=C(NC1COC2(CCN(Cc3cccs3)CC2)C1)c1ccccn1` (stereo unspecified), the INHIBITION came out at 20.9%.
For the compound `CN1[C@H](CN2CCCC2)C[C@@H]2CN(C(=O)c3ccsc3)CC[C@@H]21`, the INHIBITION came out at 28.4%.
In the case of `O=C(CN1CCOc2ccccc2C1)N1Cc2cnn(CCO)c2C1`, the INHIBITION was found to be 71.5%.
Take `CCC(CC)(CNC(=O)OC(C)(C)C)NC(=O)C1CCOCC1`: the INHIBITION was -50.8%.
Turning to `O=C(CCn1cncn1)NCC(c1ccco1)N1CCCC1` (stereo unspecified), the INHIBITION was -49.5%.
`CN(C(=O)NC1CC1)C1CCN(c2ccc(Cl)cc2)CC1`: the INHIBITION amounted to 13.9%.
For the compound `CCc1cnc(CN(C(C)=O)C2CCN(CCc3ccncc3)C2)o1` (stereo unspecified), the INHIBITION was found to be 42.9%.
Consider `CC(=O)N1CCC(c2nn(C)c3nccnc23)C1` (stereo unspecified), for which the INHIBITION is recorded as -2.11%.
As for `COCC(=O)N1C[C@H]2CNC[C@@]2(C(=O)NCc2cc(C)n[nH]2)C1`, the INHIBITION was 59.5%.
Consider `CC(NC(=O)Cc1ccccc1F)(C(N)=O)c1cccc(Cl)c1` (stereo unspecified), for which the INHIBITION came to 32%.
Consider `COCCNC(=O)[C@@H]1CN(Cc2sccc2C)C[C@H]2OCC[C@H]21`, for which the INHIBITION is 16.8%.
The value for `O=C1CC2(CCCNC2)C(=O)N1Cc1ccccc1` (stereo unspecified) was 27.4%; that for `COc1ccc(CN2CCn3cccc3C2C)cc1F` (stereo unspecified) was 59.4%.
The value for `CCN(CC)S(=O)(=O)N1C[C@@H](c2ccccc2)[C@H]2[C@H]1CCCCCN2C` was 51.7%.
The value for `Cc1nnc(CN2CCCC(c3noc(C4CC4)n3)C2)o1` (stereo unspecified) was -36.3%; that for `c1cnc(Nc2cncc(C3CCCN(c4ncccn4)C3)n2)nc1` (stereo unspecified) was -0.371%.
With `Cc1nnc(NC(=O)C2CSCN2C(=O)C2CCCC2)s1` (stereo unspecified), the INHIBITION is listed as 25.4%.
Regarding `CN(CCc1ccccc1)C(=O)c1cccnc1OCC(F)(F)F`, the INHIBITION is given as 45.1%.
With `CN(Cc1ccco1)[C@@H]1CN(C(=O)C2CCOCC2)C[C@@H]2CCCO[C@@H]21`, the INHIBITION is reported as 37.1%.
The value for `CC(NC(=O)N(C)Cc1cccc(OC(F)F)c1)c1nncn1C` (stereo unspecified) was 68.2%; that for `CCOC(=O)c1sc2ccsc2c1CNC(=O)COC` was 19.933%.
Under `CS(=O)(=O)N1CCC2(CN(C(=O)c3cccnc3)C2)C1` stands 33.5%; under `CC(=O)NCC(=O)N1CCc2[nH]c(-c3ccccc3)nc2C1`, 43%; under `Cc1cc(NCCCNc2cccnc2)n2nc(C)c(C)c2n1`, 3.945%.
Regarding `c1ccc(CCCN2CC[C@H](c3nnc(-c4cccnc4)o3)C2)cc1`, the INHIBITION turned out to be 13.5%.
On to `Cc1ccc(N2C[C@H]3OCC[C@H]3[C@H](C(=O)NCC3CC3)C2)nn1`, for which the INHIBITION is recorded as 49.7%.
For the compound `NS(=O)(=O)CCNC(=O)c1nnn(-c2ccc(F)cc2)c1C1CC1`, the INHIBITION is on record as 36.8%.
Consider `O=C(c1ccncc1)N1CCOC2(COCCN(c3cncnc3)C2)C1` (stereo unspecified), for which the INHIBITION is 37.8%.
Consider `CC(C)N1CC(C(=O)NCc2ccc(S(=O)(=O)N(C)C)cc2)CC1=O` (stereo unspecified), for which the INHIBITION is recorded as 6%.
In the case of `Cc1cnn(CC2CCCN2C(=O)c2cc3c(F)cccc3[nH]2)c1` (stereo unspecified), the INHIBITION turned out to be 24.6%.
As to `Cn1c(CN2CCCCCC2)cc(=O)c(O)c1CN1CCCC1`, the INHIBITION was 63.1%.
On to `CC(C)c1cc(C(F)(F)F)n2nc(C3CCN(S(C)(=O)=O)C3)cc2n1` (stereo unspecified), for which the INHIBITION is reported as 43.05%.
Regarding `Cc1noc(C)c1CN1CCc2ncnc(-c3cnn(C)c3)c2CC1`, the INHIBITION is given as 43%.
On to `Cn1ncc(N2CCOC(CCNC(=O)CO)C2)cc1=O` (stereo unspecified), for which the INHIBITION was 25.8%.
Turning to `CC1CN(C)c2ccccc2N(C(=O)c2ccc(=O)n(C)c2)C1` (stereo unspecified), the INHIBITION is 31.8%.
For `O=C(Cc1ccccc1F)NCC1CCN(CCN2CCOCC2)C1` (stereo unspecified), the INHIBITION stood at 64.7%.
Under `Cc1n[nH]c(C)c1CCc1n[nH]c(=O)n1Cc1cccs1` stands -54.9%; under `CCC(CC)NCC(c1ccccn1)N1CCOCC1` (stereo unspecified), 65.6%.
As to `CN(C)CCN1CCCC12CCN(Cc1nccn1C)CC2`, the INHIBITION was found to be 70.2%.
Under `O=C(NCc1ccncc1)c1ccc(Cl)cc1F` stands -3.95%; under `Cc1c(C(=O)N2CCC(N3CCCCC3)CC2)n(C)c2ccc(Cl)cc12`, 69.3%.
As to `c1nc2n(c1CN1CCCCC1)CCN(C1CCOC1)CC2` (stereo unspecified), the INHIBITION amounted to -33.9%.
Take `COCCCN1CCN(CCOC)C(C)C1` (stereo unspecified): the INHIBITION came out at -23.8%.
Regarding `COc1cc(C(=O)NCC2CC2)nc2c(C)cc(F)cc12`, the INHIBITION worked out at 55.4%.
As to `O=C(c1cccc(Cl)c1)N1CCCC2(CCCNC2)C1` (stereo unspecified), the INHIBITION was 0.164%.
Turning to `CCCS(=O)(=O)N1CCN(c2cc(-n3cnc(C)c3C)ncn2)CC1`, the INHIBITION is recorded as 27.2%.
In the case of `CCc1nccn1C1CCCN(C(=O)c2cnn3ccc(C)nc23)C1` (stereo unspecified), the INHIBITION came to 24.6%.
